# High-throughput results as filed in PubChem BioAssay.
# Rows were chosen to be rich in hits. Some 4.6% of all compounds tested hit in one or more screens of this group.
# UCHL1 inh = blocks human UCHL1 ubiquitin-rhodamine cleavage; P09936; purified UCHL1, Ub-rhodamine cleavage fluorescence; inhibition, % at 20 µM; 0.2% of 47,000 active
# USP10 inh = inhibitors of human USP10 deubiquitinase; Q14694; purified USP10, Ub-rhodamine fluorescence, 60 min; inhibition, % at 20 µM; 1.1% of 47,000 active
# USP8 inh = blocks human USP8 ubiquitin-rhodamine cleavage | AID 1645853 | inhibition, % at 20 µM | 4.2% of 47,000 active | purified USP8, Ub-rhodamine cleavage fluorescence, 30 min | P40818
# USP7 block = blocks human USP7 ubiquitin-rhodamine cleavage; Q93009; purified USP7, Ub-rhodamine cleavage fluorescence; inhibition, % at 20 µM; 0.3% of 47,000 active; AID 1645854
# * marks the source's active call; other numbers are inactive results; . = no result shown. Cut-off read from the data, not from the text of the source: active = inhibition above about 30%; inactive = the rest.
SMILES,UCHL1 inh,USP10 inh,USP8 inh,USP7 block
N#Cc1ccc(Oc2nc(F)c(Cl)c3c2N(CC2CCCO2)CCS3(=O)=O)cc1 (configuration not stated),0,5,71*,-18
Cc1ccc(NS(=O)(=O)c2cc3c4c(c2)CCN4C(=O)CC3)cc1C,-4,-2,-3,-2
COc1ccc(C(=O)Nc2ccc(O)cc2C(=O)O)cc1OC,5,4,33*,7
O=C(COC(=O)C1(c2ccccc2F)CCCC1)Nc1ccc2c(c1)OCO2,9,16,44*,9
N#Cc1cccc(NC(=O)CC(=O)Nc2ccc3nc4n(c(=O)c3c2)CCCCC4)c1,0,9,56*,9
O=C(NCc1ccc(F)cc1)C1CCN(C(=O)c2cc(-c3cccnc3)n[nH]2)CC1,-3,0,-1,2
COc1ccc(CCN2CC(C(=O)Nc3ccc4c(c3)OCO4)CC2=O)cc1OC (configuration not stated),5,-2,17,8
COc1cccc(CNC(=O)COc2ccccc2-c2nnc(-c3ccccc3)o2)c1,-3,-3,-3,3
O=C(CN(CC(=O)NCc1ccccc1Cl)c1nc2ccccc2s1)NCc1ccccc1Cl,2,36*,69*,12
O=C(Nc1ccc(OCc2ccccc2)cc1)NC1Cc2ccccc2C1,-3,5,8,5
CCCN1C(=O)Cc2c(C)nc(-c3cccc(F)c3)nc21,0,-5,75*,-22
O=C(CNC(=O)c1ccc2nc(-n3cccc3)sc2c1)NCc1ccccc1,5,-3,39*,.
Cc1ccc(-c2cc(C(=O)Nc3ccccc3Cl)[nH]n2)c(O)c1C,-1,15,33*,8
CC(=O)NC[C@@H]1CC[C@@]2(C)C[C@H](c3ccccc3)C[C@](C)(O2)[C@H]1O,-1,-1,-10,-2
O=[N+]([O-])c1ccc(N2CCCC2)c(CO)c1,-2,-5,-67,-5
CCOc1ccccc1C1CC(=O)Nc2ccc3ccccc3c21 (configuration not stated),89*,15,12,8
O=C(O)c1c(CNCc2cccnc2)c2ccccc2n1Cc1ccccc1F,-4,-4,-23,-64
Cc1nn(-c2ccc(Cl)cc2)c2[nH]c(=O)c(CNCc3ccc(F)cc3)cc12,-2,-6,76*,7
O=C(Nc1ccc2c(c1)OCO2)c1cc(CN2CCCC2)on1,5,5,53*,-7
O=C(CN(Cc1ccccc1)S(=O)(=O)c1ccccc1)NCc1ccccc1Cl,6,12,4,0
O=C(Nc1cccc(C(F)(F)F)c1)c1cc2c(s1)-c1ccccc1OC2,6,30,72*,13
O=C(O)c1ccc(Cl)c(NC(=O)C2COc3ccccc3O2)c1 (configuration not stated),-5,-2,-2,58*
CC(C)N1CCc2c(nc(C(=O)NCc3ccccc3)n2C)C1,1,0,-27,1
COc1ccc(-n2ccn3c(CCC(=O)Nc4cccc(C)c4)nnc3c2=O)cc1,4,26,36*,2
O=c1c(-c2ccc(O)cc2)coc2cc(O)cc(O)c12,-2,2,6,2
SMILES,UCHL1 inh,USP10 inh,USP8 inh,USP7 block
CC(=O)c1ccc(NC(=O)CSc2nc(-c3ccccc3)nc3c2COC(C)(C)C3)cc1,2,34*,3,10
Cc1ccc(NC(=O)CCC(=O)Nc2ccc3nc(N4CCCCC4)cc(C)c3c2)c(Br)c1,9,1,33*,3
Cc1cc(C)c(S(=O)(=O)Nc2cc(C(=O)O)ccc2N2CCN(C)CC2)c(C)c1,1,-2,77*,-11
O=C(NCc1ccccc1)C1CCN(c2cnc3nccnc3c2)CC1,-31,-2,-13,-34
CC(C)c1ccc(OCC(=O)NCc2nnnn2-c2ccc(F)cc2)cc1,-1,-1,0,-2
Oc1ccccc1-c1nc2ccc(Cl)cn2c1NCCc1ccccc1,0,7,78*,-18
O=C(Nc1ccc2[nH]c(=O)[nH]c2c1)c1cc(-c2cccnc2)nc2ccccc12,0,-4,-25,-3
Cn1ncc(Cl)c1C(=O)Nc1ccc2nc(NC(=O)C3CCCCC3)sc2c1,3,19,58*,13
O=C(NC(Cc1ccccc1)c1nc2ccccc2[nH]1)C1CC1 (configuration not stated),12,3,48*,0
Cc1n[nH]c(C)c1CC(=O)NCc1nnc(-c2nccc3ccccc23)o1,2,-1,33*,4
CCN1CC2(CCN(C(=O)c3ccn[nH]3)CC2)COc2ccccc2S1(=O)=O,-2,2,4,2
COc1ccccc1CNC(=O)CCCCn1c(=O)c2ccccc2n(Cc2ccccc2C#N)c1=O,1,28,0,1
Cc1cccc(N2CCN(S(=O)(=O)CCCNC(=O)c3ccc(F)cc3)CC2)c1,-1,10,-27,4
COc1ccc(-c2c[nH]n3c(=O)c(CCO)c(C)nc23)cc1OC,0,3,1,4
CN(C)CCCNC(=O)c1cc2cn(C3CCCC3)cc2s1,0,-3,63*,0
Cc1nn(-c2ccccc2)c2[nH]c(=O)c(CNC(C)c3cccs3)cc12 (configuration not stated),2,6,30*,11
Cc1ccccc1NC(=O)CSC1=NC2(CCCCC2)Nc2ccccc21,0,3,37*,2
c1csc(-c2nc(Nc3ccc4c(c3)CCC4)c3ccccc3n2)c1,-1,-2,57*,6
CC(OC(=O)c1cc(S(=O)(=O)Nc2ccccc2F)ccc1Cl)C(=O)Nc1ccc([N+](=O)[O-])cc1C(F)(F)F (configuration not stated),6,36*,-97,2
CC(C)c1ccc(S(=O)(=O)N2CCC(C(=O)N3CCc4sccc4C3)CC2)cc1,1,-9,19,7
COc1ccc(-c2cc(-c3nnc(COC(=O)C4COc5ccccc5O4)o3)c3ccccc3n2)cc1OC (configuration not stated),-8,-10,-7,0
O=C(/C=C/c1ccccc1)Nc1c2c(nc3c1CCC3)CCCC2,1,-4,11,7
CCN1CC(c2nc3ccccc3n2Cc2cccc(Cl)c2)CC1=O (configuration not stated),-2,1,-1,-137
c1cc(N2CCOCC2)ncc1-c1noc(CN2CCCCCC2)n1,0,-8,-48,-8
CC1=C(C(=O)c2ccc(Cl)cc2)C(c2ccc(C(C)C)cc2)NC(=O)N1 (configuration not stated),-2,-5,73*,-36
